Screens as filed in PubChem BioAssay.
mHTT-CaM PPI inh – disrupts binding of mutant huntingtin to calmodulin. AID 1671202. inhibition, % at 15 µM. hit rate 3.6% among 190,000. P42858. AlphaScreen His-mHTT/GST-CaM binding, luminescence;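 further: 0% = both proteins with DMSO and 100% = one protein alone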
Pf apPOL block – Pf-apPOL DNA polymerase inhibition; Recombinant Pf-apPOL, molecular beacon fluorescence, 1.5 h; inhibition, % at 10 µM; hit rate 0.25% among 210,000
* = called active by the depositor; . = no result shown. Compounds with a hit are over-represented: about 3.5% of the library has one in this group of screens. No stated cut-off is given here; in the data, active means inhibition above about 50%; inactive means the rest.

SMILES	mHTT-CaM PPI inh	Pf apPOL block
COc1cc(/C=C2/SC(=Nc3ccccc3Cl)NC2=O)cc(OC)c1	5.0	4.5
Cc1ccc(OCCn2ccnc2C)c(C)c1	-4.1	1.0
Cc1cn2c3ccccc3n(CCN(C)C)c2n1	-3.4	1.1
CCOC(=O)c1cnc2nc(C)ccc2c1Nc1cccc(Cl)c1	62.7*	-12.6
Cc1ccc(C)c(S(=O)(=O)NC2CC(=O)N(C3CC3)C2)c1 (stereo not given)	-7.7	-1.1
COc1ccc(OC)c(CNc2cc([N+](=O)[O-])ccc2OC)c1	-3.3	22.5
Cc1nc2c(-c3ccc(Cl)cc3)c[nH]n2c(=O)c1Cl	9.9	-1.0
O=C(O)c1cccc2c1NC(c1ccc(Cl)cc1Cl)C1CC=CC21 (stereo not given)	56.0*	5.9
Cc1ccc(S(=O)(=O)N2CCCC(C)(C(=O)NCc3ccccc3C)C2)cc1C (stereo not given)	77.1*	-3.9
CCN(C)c1ccc(/C=C2/C(=O)N(c3ccc(Cl)cc3)N=C2C)cc1	70.0*	0.4
COc1ccc(NC(=O)N2CCC(c3nc(C(=O)N(C)C)c(C)o3)CC2)cc1Cl	2.3	8.4
Oc1cccc(CNc2ccc3[nH]ncc3c2)c1	76.9*	-4.6
CC(C)C[C@@H](COCc1ccc(C(F)(F)F)cc1)N1CCN(C(=O)c2ccc(C(F)(F)F)cc2)CCC1=O	92.6*	-4.5
O=C(NNc1nc(-c2ccccc2)c2cc(Br)ccc2n1)C12CC3CC(CC(C3)C1)C2	2.5	-4.9
N#CC1=C(N)OC(c2ccccc2)=C(n2cncn2)C1c1ccc(Br)cc1 (stereo not given)	57.0*	8.9
CCN(CC)CCSc1nc2ccc(OC)cc2[nH]1	26.0	4.7
Cc1cccc(COC[C@H](CC(C)C)N2CCN(C(=O)c3ccc(C(F)(F)F)cc3)CCC2=O)c1	90.3*	-2.2
COc1ccccc1NC(=O)c1c(NCc2cccnc2)sc2c1CCC2	74.0*	-17.4
COc1ccc(OC)c(S(=O)(=O)N2CCCC2C(=O)NCCc2csc(C)n2)c1 (stereo not given)	-6.4	-7.4
Clc1nc(C(Cl)(Cl)Cl)nc2ccccc12	100.0*	2.5
CCN(CC)c1nc2c(S(=O)(=O)c3ccc(C)cc3)nnn2c2ccccc12	-1.2	-3.1
COc1ccc(CC(=O)Nc2ccccc2)cc1OC	-2.3	-6.1
O=C(Nc1ccc2c(c1)OCCO2)C1CCCN(c2cnn(Cc3ccccc3)c(=O)c2)C1 (stereo not given)	34.5	-4.0
Cc1ccc(CNC(=O)C2CCN(c3nc4cccnc4s3)CC2)cc1	3.8	2.7
O=[N+]([O-])c1cc(Br)c(O)c(/C=C/c2ccc3cccc(O)c3n2)c1	82.8*	-11.3
SMILES	mHTT-CaM PPI inh	Pf apPOL block
O=[N+]([O-])c1cc(C(F)(F)F)ccc1Sc1ccccc1	55.0*	-4.4
O=C(NCC#CCN1CCc2ccccc2C1)c1cc2ccccc2[nH]1	28.4	-6.5
CC(C)NC(=O)c1cn(-c2cccc(Cl)c2)nn1	-5.1	-3.8
O=C(NCc1ccc(Cl)cc1)N1CCC(COCc2ccccc2)CC1	0.9	-67.1
CC1(C)CC(=O)C2=C(C1)Nc1ncnn1C2c1ccc(OC(F)F)cc1 (stereo not given)	-3.0	-5.4
COc1ccc2nc(-c3cccc(NC(=O)COc4ccc(C(C)=O)cc4OC)c3)cn2n1	64.2*	-9.0
Cc1ccc(C(c2ccc(C)o2)c2cc([N+](=O)[O-])cc(Br)c2O)o1	64.7*	-4.0
CC(C)N1CCN(C(=O)c2ccccc2C(=O)O)CC1	-8.5	-3.3
CCCC(=O)NC(c1ccc(C)cc1)c1ccc2cccnc2c1O (stereo not given)	100.0*	8.9
Cc1nc(NC(=O)c2csc(-n3cccc3)n2)sc1C(=O)N(C)C	-8.4	-2.4
Cc1ccc(O)c2nc(/C=C/c3ccccc3N)ccc12	52.7*	-0.5
COc1ccc(NCc2ccccc2Br)cc1OC	73.1*	6.1
CC(C)(C)C1CCc2c(sc3c2C(=O)NC(c2ccccc2)N3)C1 (stereo not given)	0.0	-10.6
COC(=O)c1cnc2nc(C)ccc2c1Nc1ccccc1	-2.9	-7.6
COc1ccccc1Oc1c(C)oc2cc(OC(=O)C(C)(C)C)ccc2c1=O	0.3	2.4
CC(=O)N1c2ccccc2NC2=C(C(=O)CC(C)(C)C2)C1CC1CC=C(C)C1(C)C (stereo not given)	31.0	-0.4
CCOc1ccccc1C(=O)N1CCC(c2ccncc2)CC1	-1.7	-5.7
CNc1ncnc2c1C(c1ccccc1)c1c(NC)ncnc1O2	1.0	0.4
COc1cc(Cl)c(/C=C2\C(=O)Nc3ccc(Br)cc32)cc1OC	42.0	-53.1
CN1CC(=Cc2ccco2)C(=O)C(=Cc2ccco2)C1	.	71.2*
CCCC1=NN(S(=O)(=O)c2ccccc2)C(O)(C(F)(F)F)C1 (stereo not given)	-2.0	-0.2
